Screening data as filed in PubChem.
ROC1-CUL1 inh: inhibitors of human ROC1-CUL1 ubiquitin ligase activity | 140,000 tested, 0.6% active | inhibition, % at 10 µM | in vitro K48 di-Ub FRET, acceptor:donor ratio, 45 min | E3 ubiquitin-protein ligase RBX1 (Homo sapiens) + Cullin-1 (Homo sapiens), P62877+Q13616; in the data active means inhibition above about 25%
The depositor's hits bear a star. Shown is part of a subset that was picked to be rich in hits.

SMILES | ROC1-CUL1 inh
COC(=O)c1c(NC(=O)CN2C(=O)c3ccccc3C2=O)sc2c1CCCC2 | 0
O=C1C2C(c3ccc(Br)cc3)OC3(C(=O)c4ccccc4C3=O)C2C(=O)N1c1ccc([N+](=O)[O-])cc1 (stereo not given) | 4
CCOC(=O)c1c(C)sc(-c2c(-c3cc(C)ccc3C)[nH]c3c2c(=O)[nH]c(=O)n3C)c1O | 49*
CCOC(=O)CC1=NC2(CCCC2)Cc2cc(OC)c(OC)cc21 | -3
COc1cc(/C=C2/C(=O)NN(c3ccccc3)C2=O)cc(Br)c1OC(C)=O | -1
O=C1c2cc([N+](=O)[O-])cc3cc([N+](=O)[O-])cc(c23)C(=O)N1c1ccc([N+](=O)[O-])cc1 | -3
CC1=NN(c2ccc(C)c(C)c2)C(=O)C1C(c1cc([N+](=O)[O-])ccc1O)c1c(C)[nH]n(-c2ccc(C)c(C)c2)c1=O (stereo not given) | -4
CC(C)(C)C1CCc2c(sc(NC(=O)c3ccco3)c2C(=O)O)C1 (stereo not given) | 39*
O=C(CCC1CCN(C(=O)C2CCCO2)CC1)Nc1ccc2c(c1)OCCO2 (stereo not given) | 8
O=C(O)c1ccc(/C=C2\SC(=S)N(NC(=O)c3ccccc3)C2=O)cc1 | -2
Cc1cccc(-c2nnc(SCC(=O)Nc3ccc(Br)cc3C(C)C)n2N)c1 | 0
O=C1C=CC(=O)c2c1c(-c1ccccc1)nn2-c1ccccc1 | 92*
Cc1cc(Br)c(NC(=O)c2cccs2)cc1C | -12
COc1cccc(C(C2C(=O)Oc3ccc(C)cc3C2=O)C2C(=O)Oc3ccc(C)cc3C2=O)c1 (stereo not given) | -6
Cc1ccc2c(c1)C(=O)C(C(c1ccccc1Cl)C1C(=O)Oc3ccc(C)cc3C1=O)C(=O)O2 (stereo not given) | 63*
O=C1CC(c2cccs2)Cc2c1cnn2-c1nc2ccccc2[nH]1 (stereo not given) | -6
CCSc1ncc(CNCc2cccnc2N2CCCC(O)C2)cn1 (stereo not given) | 14
CCc1cccc2c1=NC(=O)C=2c1sc(Nc2cccc(Cl)c2)nc1O | -7
CCOc1ccccc1CNc1ccc(O)cc1 | 46*
C=C(C)CC1NC2CC(C)(C)C1c1c(Br)ccc(Br)c12 (stereo not given) | 3
CCCOc1ccc(/C(C)=N/N=C2/NC(=O)C(CC(=O)O)S2)cc1 (stereo not given) | 11
Cc1ccc(Nc2nc(Cl)nc(N3CCOCC3)n2)cc1Cl | -6
CCN(CC)C(=O)Cn1cc(C(=O)N[C@H](C)c2cccc(OC)c2)nn1 | 6
CC(=O)Oc1c(C)c(=O)n(C)c2ccccc12 | -4
S=C(NCCc1ccccn1)c1ccccc1 | 6
SMILES | ROC1-CUL1 inh
COC(=O)COc1ccccc1/C=C1/C(=O)N(c2ccc(Cl)cc2)C(=S)N1C | -9
COc1ccccc1C(=O)Nc1ccc(F)cc1 | 4
O=C(COc1ccccc1-c1ccnn1-c1ccccc1)N/N=C/c1cc2ccccc2nc1Cl | -4
O=C1/C(=C\c2cccc(F)c2)SC(=S)N1c1cccc(C(F)(F)F)c1 | -1
O=C1/C(=C/c2ccc(O)c(O)c2)Oc2ccccc21 | 97*
COc1cc(/C=C2/C(=O)N(c3ccc(Cl)c(Cl)c3)N=C2C)cc(OC)c1OC | -3
CCOC(=O)c1c(C)n(-c2ccccc2)c2ccc(OC(=O)c3ccccc3Cl)cc12 | -2
CCN1C(=O)N=C(Cc2ccccc2OC)C1=O | -1
COc1cc(C(=O)Nc2cc(Cl)ccc2Cl)ccc1NC(=O)c1ccc(Br)cc1 | 3
CN=C1CC=C(Br)C=C(C(=O)/C=C/c2ccc(Cl)cc2)C1=O | 63*
NCc1ccccc1Sc1ccc(Cl)cc1 | 31*
Cc1ccc(N2C(=O)/C(=C/c3cccn3-c3cccc(C(=O)O)c3)C(=O)NC2=S)c(C)c1 | 97*
Cc1cccc2cc(C3C4=C(CCCC4=O)OC(=N)C3C#N)c(Cl)nc12 (stereo not given) | -6
O=C(Cc1ccccc1)Nc1cc(Cl)ccc1O | -5
O=C(N/N=C/c1cc([N+](=O)[O-])ccc1O)c1cnccn1 | -7
Oc1ccc(NCc2ccccc2OCc2ccccc2F)cc1 | 10
COc1ccc2c(c1)C=Cc1ccccc1O2 | 8
Cc1ccc(N2C(=O)/C(=C/c3ccc(-c4ccc(C(=O)O)cc4)o3)C(=O)N(c3ccccc3)C2=S)cc1C | 5
CCN1CCN(CCCNC(=O)c2ccc3c(c2)sc2nc(-c4ccc(C)cc4)cn23)CC1 | -54
CC(=O)C1=NC(=O)c2ccccc2C1O (stereo not given) | 53*
O=C(O)COc1ccc(OC(F)(F)F)cc1 | 11
Cc1oc2cc(OC(C)C)ccc2c(=O)c1Oc1ccccc1F | 0
N#Cc1c(N2C(=N)C(C#N)C(C(F)(F)F)(C(F)(F)F)C3=C2CCC3)sc2c1CCCCC2 (stereo not given) | -12
COc1ccc(OC)c(C2CC(=O)c3c([nH]c(C(=O)OC4CCC(C)CC4)c3C)C2)c1 (stereo not given) | -4
O=C(c1ccccc1)c1ccccc1Nc1nc(Cl)nc(Cl)n1 | 4
SMILES | ROC1-CUL1 inh
CCOc1ncnc(Cl)c1[N+](=O)[O-] | -3
CCOc1ccc2nc(N3C(=O)C(=O)C(C(=O)c4cc5ccccc5o4)C3c3cccc(Oc4ccccc4)c3)sc2c1 (stereo not given) | -2
CCn1c(CNC(=O)COc2ccc(C(C)C)cc2)nnc1SCC(=O)Nc1cc(C)c(C)cc1Br | -5
CN(C)c1ccccc1/C=C1\Oc2ccccc2C1=O | 27*
O=C(Nc1ccc(Cl)c(-c2nc3ccccc3o2)c1)c1ccc([N+](=O)[O-])cc1[N+](=O)[O-] | -1
O=C(Oc1cccc2ccccc12)c1cccs1 | 8
CC(=O)Nc1ccc2occc2c1 | -12
O=C1CC2CS(=O)(=O)CC2N1c1ccc(OC(F)(F)Cl)cc1 (stereo not given) | -12
COc1ccccc1-c1nnc2sc(/C=C/c3ccco3)nn12 | 20
CN(C)/C=C1/N=C2C=C(c3ccccc3)c3cc(Cl)ccc3N2C1=O | 0
CCc1noc(C)c1C(=O)Nc1cccc(C)c1C | 1
O=C(c1cc(O)ccc1O)c1coc2ccc(O)cc12 | -3
Cc1cc(Cl)ccc1NC(=O)CN1CCC(C)CC1 | 1
CC(=O)Oc1c(Br)cc2oc(=O)sc2c1Br | 34*
O=[N+]([O-])c1ccccc1/C=N/Nc1nc(-c2ccccc2)cc(-c2ccccc2O)n1 | -3
CN=C1CC=CC=C(C(=O)/C=C/c2cccc(C#N)c2)C1=O | 49*
Cn1ccc(C(=O)N/N=C\c2cc(Cl)ccc2O)n1 | -3
CCOc1cc(/C=C2\C(=O)NN(c3ccccc3)C2=O)cc(Br)c1OCc1ccc(C)cc1 | 9
O=C1NN(c2ccc(Cl)c(Cl)c2)C(=O)/C1=C/c1cccc([N+](=O)[O-])c1 | 9
N#Cc1c(-c2ccccc2)c(-c2ccccc2)n(Cc2ccco2)c1NC(=O)c1cccs1 | -3
Cc1ccc(NC(=O)C2CCCN(S(=O)(=O)c3ccc4c(c3)oc(=O)n4C)C2)cc1Cl (stereo not given) | -12
COc1ccc2c(=O)c(I)coc2c1 | -2
Cc1ccc(-c2nnc(-c3ccccc3)nc2NCCCO)cc1 | 1
COc1cc(/C=C2\C(=O)N(c3ccc(C)cc3)N=C2C)ccc1OCC(=O)Nc1ccc(C(=O)O)cc1 | -2
